Screening data from PubChem BioAssay.
G9a block: blocks human histone lysine methyltransferase G9a; G9a H3K9 monomethylation, AlphaScreen, 2 h; Potency, µM (series often up to 102 µM), hits mostly inhibitors; hit rate 8.8% among 350,000; Q96KQ7; note: nearly all actives have a fitted effect of over 75% in size
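Step 1: enzyme (final 20 nM) with compound, 15 min RT. Step 2: substrate peptide 500 nM and SAM 20 uM, 2 h RT. Step 3: anti-H3K9me1 antibody and AlphaScreen beads, 10 min, then plate read.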
JMJD2A Tudor inh: JMJD2A Tudor domain (human) inhibition. hit rate 4.4% among 390,000. AlphaScreen JMJD2A-Tudor / H3K4me3 peptide binding. Potency, µM (series often up to 114 µM), actives largely listed as inhibitors. O75164; note: nearly all actives have a fitted effect of over 50% in size
12-LOX inh: inhibitors of human 12S-lipoxygenase ALOX12; P18054; purified 12hLO, xylenol orange hydroperoxide absorbance; Potency, µM (series often up to 108 µM), actives largely listed as inhibitors; hit rate 1.1% among 580,000; AID 1671190
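Purified human 12hLO at 150 nM in 25 mM Hepes, 0.01% Triton X-100, pH 7.0, preincubated 15 min at room temperature with compound. Reaction started with 40 uM arachidonic acid, 30 min at room temperature. Hydroperoxide measured by Fe-xylenol orange, 573/405 nm absorbance ratio.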
HP1b binding inh: blocks HP1-beta chromodomain binding to methylated histone tails. P83916. AlphaScreen HP1-beta / biotin-H3K9me3 peptide binding. Potency, µM (highest dose often 114 µM), most hits filed as inhibitors. hit rate 0.56% among 390,000. AID 540317; note: nearly all actives have a fitted effect of over 70% in size
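HP1-beta protein (50 nM final) preincubated 30 min at room temperature with biotinylated H3(1-18)K9me3 peptide (50 nM) in PBS pH 7.4, 0.01% Tween-20, then compound added for 30 min. AlphaScreen streptavidin donor/nickel chelate acceptor beads (10 ug/mL final), 30 min dark, luminescence read.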
BAZ2B inh: inhibitors of human BAZ2B bromodomain | Q9UIF8 | AlphaScreen BAZ2B-H3K14Ac peptide displacement | AID 504333 | hit rate 4.4% among 360,000 | Potency, µM (doses to about 114 µM), actives largely listed as inhibitors; note: nearly all actives have a fitted effect of over 60% in size
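BAZ2B (50 nM) with biotin-H3(5-23)K14Ac peptide (50 nM) in PBS pH 7.4, 0.01% Tween-20, preformed 30 min, then compound 30 min at room temperature; top concentration 110uM. AlphaScreen streptavidin donor/nickel chelate acceptor beads (10 ug/mL final), 20 min dark, signal read.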
PLK1 PBD inh: inhibitors of human PLK1 polo-box domain binding. AID 720504. Potency, µM, actives largely listed as inhibitors. hit rate 2.8% among 360,000. Plk1 PBD binding of FITC phosphopeptide, fluorescence polarization; note: series mostly up to about 57 µM; nearly all actives have a fitted effect of over 65% in size
Target sequence (P53350 whole entry, looked up, the tested form may be a part): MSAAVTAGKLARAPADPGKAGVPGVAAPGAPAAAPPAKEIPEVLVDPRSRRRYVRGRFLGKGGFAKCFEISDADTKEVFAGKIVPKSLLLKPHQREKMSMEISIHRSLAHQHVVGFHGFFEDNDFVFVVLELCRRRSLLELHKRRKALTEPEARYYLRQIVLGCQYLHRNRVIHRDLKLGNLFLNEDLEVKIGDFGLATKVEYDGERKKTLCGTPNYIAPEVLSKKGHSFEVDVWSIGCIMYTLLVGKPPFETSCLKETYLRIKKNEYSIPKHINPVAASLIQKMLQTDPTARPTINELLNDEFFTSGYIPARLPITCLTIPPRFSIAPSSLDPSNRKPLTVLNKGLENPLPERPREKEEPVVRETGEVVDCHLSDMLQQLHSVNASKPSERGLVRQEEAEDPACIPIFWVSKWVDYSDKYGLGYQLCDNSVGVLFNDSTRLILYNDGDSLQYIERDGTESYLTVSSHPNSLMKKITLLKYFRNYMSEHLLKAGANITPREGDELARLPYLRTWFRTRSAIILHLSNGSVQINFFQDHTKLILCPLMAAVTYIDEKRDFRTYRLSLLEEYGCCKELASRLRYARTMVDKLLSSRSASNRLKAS
Each line names hits and unclear results; the compound was inactive in the other large screens. Compounds with a hit are over-represented: about 9% of the library has one in this group of screens. Calls come from the whole dose curve; as a rule, active = well fitted curve in the direction sought with a large enough effect; inconclusive = small, poorly fitted or top-dose-only effect, or another doubt; inactive = no such curve, though single readings can be large; an effect the other way counts as inactive or inconclusive.

CCOc1ccc(N(CC(=O)NC2CCCCC2)S(=O)(=O)c2c(C)noc2C)cc1	JMJD2A Tudor inh inconclusive, PLK1 PBD inh 29.9µM
Cc1ccc(NC(=O)/C=C/c2ccc(C)o2)c(C)c1	G9a block 11.2µM, JMJD2A Tudor inh inconclusive, HP1b binding inh inconclusive, BAZ2B inh 79.4µM (no result: PLK1 PBD inh)
COc1cc(C(=O)N2CCN(Cc3ccc4c(c3)OCO4)CC2)cc(OC)c1OC	G9a block 20µM, JMJD2A Tudor inh 0.89µM, 12-LOX inh inconclusive, HP1b binding inh inconclusive, BAZ2B inh 79µM
Cc1cccc(NCC(=O)NNC(=S)Nc2ccccc2)c1	G9a block 32µM, JMJD2A Tudor inh inconclusive
O=C(CSc1nnc(-c2cnccn2)n1Cc1ccco1)c1ccccc1	G9a block 45µM
COCCN(Cc1cc2cc(C)ccc2n2nnnc12)C(=S)Nc1ccc(C)cc1	none
C=CCc1ccccc1OCC(O)CN1CCN(c2ccc(OC)cc2)CC1 (centres undefined)	G9a block inconclusive, JMJD2A Tudor inh 17.8µM, HP1b binding inh inconclusive, BAZ2B inh 50.1µM
CC(=O)NCCc1nc2ccccc2n1CCCCOc1ccccc1	none
CCOc1ccc(N(CC(=O)NCc2ccccc2)S(C)(=O)=O)cc1	none
CCNC(=S)NCc1ccc(Cl)cc1	none (no result: G9a block, BAZ2B inh)
CC1CCCN(CCCOc2ccc(Br)cc2Cl)C1 (centres undefined)	G9a block 20µM, JMJD2A Tudor inh 1.12µM, 12-LOX inh 1.12µM, HP1b binding inh inconclusive, BAZ2B inh inconclusive
Nc1cc2nn(-c3ccccc3)nc2cc1Cl	G9a block inconclusive, 12-LOX inh 5.6µM
COc1ccc(-n2c(COc3cccc(C)c3)n[nH]c2=S)cc1	JMJD2A Tudor inh inconclusive, 12-LOX inh 8.9µM
CNC(=S)NNc1nc(-c2ccccc2)c2cc(Cl)ccc2n1	JMJD2A Tudor inh inconclusive, 12-LOX inh inconclusive (no result: G9a block, BAZ2B inh)
COc1ccc(NC(=O)CCC(=O)Nc2nnc(C3CCCCC3)s2)c(OC)c1	G9a block 71µM
Cc1ccc(S(=O)(=O)CC(O)CN2CCCC2=O)cc1 (centres undefined)	none
CCC(=O)N(Cc1ccco1)c1nc(-c2ccc(OC)cc2)cs1	none
c1ccc(-c2ccccc2OCCCN2CCCC2)cc1	G9a block 10µM, JMJD2A Tudor inh 8.91µM, 12-LOX inh inconclusive, HP1b binding inh inconclusive, BAZ2B inh inconclusive
Cc1nc(-c2ccccc2)cn(O)c1=O	G9a block inconclusive, JMJD2A Tudor inh 28µM, 12-LOX inh inconclusive, BAZ2B inh 79µM
COc1ccc(C(=O)NC(=S)N2CCN(C)CC2)cc1Br	G9a block 45µM
CC1=C(C(=O)Nc2ccccc2)C(c2ccc[nH]2)n2ncnc2N1 (centres undefined)	G9a block inconclusive, JMJD2A Tudor inh 22.4µM, BAZ2B inh 8.91µM (no result: PLK1 PBD inh)
O=C(Cc1c(F)cccc1Cl)Nc1ccccn1	BAZ2B inh inconclusive
COc1ccc(Cc2n[nH]c(=S)n2C)cc1Br	G9a block inconclusive, JMJD2A Tudor inh 20µM, 12-LOX inh inconclusive
Cn1c(C(=O)N2CCc3ccccc3C2)cc2oc3ccccc3c21	G9a block inconclusive, JMJD2A Tudor inh 79.4µM, HP1b binding inh inconclusive, BAZ2B inh inconclusive (no result: 12-LOX inh)
COc1ccccc1OCc1ccc(C(=O)NCC2CCCO2)cc1 (centres undefined)	none
COc1ccccc1/C=C/C=C1N=C(/C=C/c2ccc(Cl)cc2)OC/1=O	G9a block inconclusive, JMJD2A Tudor inh inconclusive, 12-LOX inh inconclusive, HP1b binding inh inconclusive, BAZ2B inh inconclusive
CCOc1cc(/C=C2/C(=O)ON=C2C)ccc1OCc1ccccc1	12-LOX inh inconclusive, PLK1 PBD inh 1.5µM (no result: G9a block)
COc1ccc(/C=N/NC(=S)Nc2ccccc2)cc1	12-LOX inh 50µM, BAZ2B inh inconclusive
CC(C(=O)N(C)C1CCS(=O)(=O)C1)N1C(=O)/C(=C/c2ccco2)SC1=S (centres undefined)	G9a block 45µM, JMJD2A Tudor inh 50µM, 12-LOX inh inconclusive, HP1b binding inh inconclusive, BAZ2B inh 56µM, PLK1 PBD inh inconclusive
CC(C)NC(=O)c1cc(C(C)C)[nH]n1	none (no result: G9a block, JMJD2A Tudor inh, HP1b binding inh, BAZ2B inh, PLK1 PBD inh)
Cc1cccc(CS(=O)(=O)Cc2ccc(C(=O)NCc3cccnc3)o2)c1	none
O=C(O)c1ccccc1Nc1ccc(OC(F)F)cc1	BAZ2B inh inconclusive
CCOC(=O)Cn1c(S(=O)(=O)Cc2ccc(Cl)cc2)nc(-c2ccccc2)c1-c1ccccc1	none (no result: G9a block)
CCOc1cc(/C=C/c2cc(C(=O)O)c3ccccc3n2)ccc1OC	G9a block 71µM, 12-LOX inh inconclusive
Cc1[nH]c2ccccc2c1/C=N/NC(=O)c1cccc([N+](=O)[O-])c1	none
COc1cccc(-c2cc(C(=O)O)c3cc4ccccc4cc3n2)c1OC	none (no result: G9a block, JMJD2A Tudor inh, HP1b binding inh, BAZ2B inh)
CCCCCCCCOC(=O)c1c(CSC(=N)N)n(C)c2cc(Br)c(OC(C)=O)cc12	JMJD2A Tudor inh inconclusive, 12-LOX inh inconclusive, HP1b binding inh inconclusive (no result: G9a block)
CC(=O)c1cccc(S(=O)(=O)NC2CC2)c1	G9a block 45µM, PLK1 PBD inh 27µM
FC(F)(F)c1ccc(Cl)c(-n2c(Cc3cccs3)n[nH]c2=S)c1	JMJD2A Tudor inh inconclusive, 12-LOX inh inconclusive, BAZ2B inh inconclusive (no result: G9a block)
CN1CCN([C@H]2CCN(Cc3ccc(C#CCO)cc3)C[C@H]2CCC(=O)O)CC1	none (no result: G9a block, JMJD2A Tudor inh, HP1b binding inh, BAZ2B inh, PLK1 PBD inh)
CCn1c(SC)nnc1C1CCN(S(=O)(=O)c2ccc(OC)cc2)CC1	none
CCCC(CC)Sc1nc2c([nH]1)c(=S)n(C)c(=O)n2C (centres undefined)	JMJD2A Tudor inh inconclusive, 12-LOX inh inconclusive (no result: G9a block, BAZ2B inh)
COC(=O)c1cc2oc(C)cc2n1Cc1c(C)cc(C)cc1C	G9a block 4µM, 12-LOX inh inconclusive, BAZ2B inh inconclusive (no result: PLK1 PBD inh)
Cc1onc(-c2ccccc2Cl)c1C(=O)NCCn1c(C)cc2ccccc21	G9a block 50µM (no result: 12-LOX inh)
NC(=O)C1CCN(Cc2nnc3cc(-c4nc(-c5ccccc5)no4)ccn23)CC1	none (no result: G9a block, JMJD2A Tudor inh, HP1b binding inh, BAZ2B inh, PLK1 PBD inh)
COc1cc(SC#N)ccc1N=Cc1c(C)[nH]n(-c2ccc(C)cc2C)c1=O	G9a block 12.6µM, PLK1 PBD inh 8.44µM
CC(=O)NC(Cc1ccccc1)C(=O)Oc1ccc2ccccc2c1 (centres undefined)	none (no result: G9a block, BAZ2B inh)
Nc1ccnc2ccccc12	none (no result: G9a block, JMJD2A Tudor inh, HP1b binding inh, BAZ2B inh, PLK1 PBD inh)
